# Only some compounds are listed: those with a hit (about 1.2% of all), similar ones and a draw of the others.
# p-CIP stab down = compounds decreasing mouse p/CIP protein stability; F442A p/CIP-EGFP cells, EGFP fluorescence, 16 h; AID 1984; 290,000 tested, 0.01% active; Q05BA5; decrease of EGFP signal, % at 10 µM;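 active = EGFP signal decrease of at least 30% at 10 µM or well 3 SD below plate mean, unless failing retest; inactive = the rest, including hits failing retest or dose response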
# VLA-4 inh = inhibition in a human VLA-4 binding assay. 330,000 tested, 0.2% active. inhibition, % (about 7 µM as worked out from the volumes in the protocol). VLA-4 expressing cells, ligand binding flow cytometry; in the data active = inhibition above about 50%
# GPR7 antagonist = blocks human GPR7 receptor signaling; GPR7-expressing cells, fluorescence antagonist assay; inhibition, % at 4.4 µM; 290,000 tested, 1.1% active; in the data active = inhibition above about 16%, passing the limit was not always enough;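 note: cells stimulated with the agonist NPW; 0% = agonist with vehicle and 100% = vehicle without agonist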
# Target sequence (P48145 whole entry, looked up): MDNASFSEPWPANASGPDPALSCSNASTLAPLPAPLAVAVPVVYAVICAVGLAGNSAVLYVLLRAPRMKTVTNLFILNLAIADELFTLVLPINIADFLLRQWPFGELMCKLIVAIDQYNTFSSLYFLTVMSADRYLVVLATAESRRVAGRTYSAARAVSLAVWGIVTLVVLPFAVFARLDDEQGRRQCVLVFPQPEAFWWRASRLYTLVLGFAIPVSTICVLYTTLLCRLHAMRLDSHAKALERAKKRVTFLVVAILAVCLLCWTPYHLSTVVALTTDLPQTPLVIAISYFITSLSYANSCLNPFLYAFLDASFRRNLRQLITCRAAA
# JMJD2C inh = human JMJD2C demethylase inhibition. Q9H3R0. GST-JMJD2C(1-420) H3K9me3 demethylation, DELFIA europium. inhibition, % at 2.35 µM. 330,000 tested, 0.069% active. AID 2099;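 active = more than half of a compound's replicate wells show inhibition beyond 50%, single wells judged on their own value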;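 note: signal counts dimethyl H3K9 product captured on neutravidin plate; 0% = median of DMSO wells and 100% = 0.3 times that DMSO median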
# GPR7 antag cf = confirmation of human GPR7 antagonists; shares compounds with GPR7 antagonist; GPR7-expressing cells, calcium fluorescence antagonist mode; inhibition, % at 4.4 µM; 2,400 tested, 52% active; in the data active = inhibition above about 24%;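 note: stimulated with the GPR7 agonist NPW; 0% = agonist plus vehicle and 100% = vehicle alone without agonist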
# MCHR1 antagonist = counter-screen for GPR7 antagonists: antagonists of human MCHR1. shares compounds with GPR7 antagonist. AID 2148. inhibition, % at 4.4 µM. 2,400 tested, 62% active. MCHR1-expressing cells, fluorescence antagonist assay; in the data active = inhibition above about 22%;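 note: 0% = vehicle with agonist and 100% = vehicle without agonist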
# * = called active by the depositor; . = not tested or not shown.
SMILES,p-CIP stab down,VLA-4 inh,GPR7 antagonist,JMJD2C inh,GPR7 antag cf,MCHR1 antagonist
CCn1c(NC(=O)c2ccc(C)cc2)c2ccccc2nc1=O,5,-2,32*,16,-6,-10
Cc1cc(C(C)(C)C)cc(C)c1Cn1c2[n+](c3ccc(C(F)(F)F)cc31)CCCCC2,-2,15,33*,-27,29*,32*
COc1cccc(NC(=O)CN2C(=O)COc3ccc(S(=O)(=O)N4CCC(C)CC4)cc32)c1,-2,0,23*,-4,-15,0
Cc1cc(C)cc(NC(=O)C2CCN(S(=O)(=O)c3ccc4c(c3)NC(=O)C(C)S4)CC2)c1 (stereo not drawn),7,11,30*,-24,25*,46*
Cc1ccccc1Nc1nc(N)nc(CCl)n1,-5,-58,-6,4,.,.
O=C(COC(=O)c1ccc([N+](=O)[O-])cc1)Nc1ccccc1C(=O)NC1CC1,.,8,.,6,.,.
O=C(CSc1nnc(Cc2ccccc2)n1Cc1ccccc1)NCc1ccco1,-26,8,10,-12,.,.
COc1cccc(-c2sc3ccc(OC)cc3c2-c2cc(F)cc(OC)c2)c1,.,-11,.,-1,.,.
CCc1cc(C(=O)OC)c(NC(=O)CCCC(=O)O)s1,-2,-1,26*,5,-3,0
CCOC(=O)N1CCN(c2ccncc2S(=O)(=O)N2CCCCC2)CC1,-2,1,5,-16,.,.
CCc1ccccc1NC(=O)NC1CCCCCCC1,-22,3,-3,-3,.,.
Cc1onc(-c2ccccc2)c1CNC(=O)Nc1ccc(C(F)(F)F)cc1,-3,-7,24*,-8,28*,52*
COc1cc(S(=O)(=O)N(Cc2ccccc2)Cc2ccccn2)ccc1-n1cnnn1,1,7,-3,4,.,.
COCc1cc(C)n(CC(=O)Nc2ccc3c(c2)OCO3)c(=O)c1C#N,-3,23,-6,-22,.,.
O=C(CSc1ccc(F)cc1)Nc1ccc2c(c1)C(=O)NC2=O,-10,1,25*,13,36*,43*
CN1CCN(c2nc(-c3ccc(Cl)cc3)nc3ccccc23)CC1,1,.,53*,-10,41*,36*
COc1ccc(OCCSc2nnc(-c3ccc(OC)cc3)n2N)cc1,-7,5,-8,25,.,.
Cc1[nH]nc2c1C(c1cccs1)C(C#N)=C(N)O2 (stereo not drawn),2,3,40*,-19,5,6
O=C(NCCN1CCOCC1)c1cc(Br)ccc1Cl,-2,4,29*,-3,-12,12
C=CCN(CC=C)CCOc1ccc2ccccc2c1,-5,39,-4,-3,.,.
CN1CCN(C(=S)c2cn(CCOc3ccccc3)c3ccccc23)CC1,-2,-19,27*,53,20,11
CSc1nc(N)nc(SCC(=O)Nc2ccc(Cl)cc2)c1C#N,-14,5,-6,3,.,.
Cc1ccc(NC(=O)c2cc(-c3ccccc3)nn2-c2ccccc2)cc1,-4,10,0,7,.,.
CC(=O)[C@@]1(O)[C@H](C)CC2C3CC=C4CC(OP(=O)(O)O)CC[C@]4(C)C3CC[C@@]21C (stereo partly drawn),4,4,28*,3,-7,8
CCc1ccccc1NC(=O)CN1C(=O)C2CCCN2c2ncc(Cl)cc21 (stereo not drawn),-6,-41,38*,3,34*,17
SMILES,p-CIP stab down,VLA-4 inh,GPR7 antagonist,JMJD2C inh,GPR7 antag cf,MCHR1 antagonist
COCCNC(=S)N(CCc1c(C)[nH]c2ccc(F)cc12)Cc1cccs1,-21,16,20*,-9,.,.
COc1ccc(C2=NN(C(=O)CSc3cn(C)c4ccccc34)C(c3ccc(OC)cc3)C2)cc1 (stereo not drawn),4,6,-8,-6,.,.
CSc1nc(N)nc(SCC(=O)Nc2cccc(F)c2)c1C#N,4,6,26*,-2,20,64*
COc1cccc(NC(=S)NC(=O)Cc2ccc(Cl)cc2)c1,-13,10,35*,-3,64*,41*
Cc1ccc(-c2csc3ncnc(N4CCN(C(=O)c5ccccc5)CC4)c23)cc1,8,0,29*,-2,36*,53*
N#C/C(=C\c1ccc(C#N)cc1)C(=O)c1ccccc1,3,1,-1,-15,.,.
O=C(Nc1ccncc1)Nc1cccc(C(F)(F)F)c1,3,-5,-12,-38,.,.
Cc1sc2nc[nH]c(=S)c2c1-c1ccccc1,-2,-14,27*,-8,-2,7
CCOC(=O)c1cccc(NC(=O)c2cnccn2)c1,-7,-1,-6,12,.,.
Cc1ccccc1NC(=O)C1CCCN(c2ncnc3onc(-c4ccc(F)cc4)c23)C1 (stereo not drawn),10,12,28*,-21,28*,15
CCn1c(=O)c(=O)[nH]c2cc(C(=O)NC3CCCc4ccccc43)ccc21 (stereo not drawn),-6,-117,23*,5,3,5
COc1ccc(-c2nn(CCC#N)cc2C(=O)Nc2cccc(C(=O)O)c2)cc1[N+](=O)[O-],-8,13,-14,7,.,.
O=C(COC(=O)c1ccc(Cl)c([N+](=O)[O-])c1)NC1CCCC1,1,8,-5,7,.,.
COC(=O)C1=C(C)N(CCc2cc(OC)c(OC)c(OC)c2)C(=O)N[C@H]1c1cccs1,-2,-3,-18,56*,.,.
Cc1cccc(OCC(O)CN2CCNCC2)c1 (stereo not drawn),-1,0,11,13,.,.
Cc1cc(C(=O)CN2C(=O)C(=O)N(CCC3=CCCCC3)C2=O)c(C)n1C,.,3,.,2,.,.
COc1ccc(NC(=O)CSc2nnnn2-c2ccccc2OC)c(OC)c1,4,3,7,-14,.,.
CC(=O)Nc1ccc(SCC(=O)c2c(N)n(Cc3ccccc3)c(=O)n(C)c2=O)cc1,0,-11,-15,-2,.,.
CCN(c1ccccc1)S(=O)(=O)c1ccc(NC(=O)c2nc(S(C)(=O)=O)ncc2Cl)cc1,-20,29,98*,-10,97*,102*
CCN(CC)c1ccc2cc(-c3nnc(-c4ccccc4)o3)c(=O)oc2c1,-102,-371,18,19,.,.
CS(=O)(=O)N(CC(O)Cn1c2ccccc2c2ccccc21)c1ccccc1 (stereo not drawn),-3,-3,28*,4,35*,34*
CCOC(=O)c1c(CN2CCCCC2)n(C)c2cc(Br)c(O)cc12,-4,7,-4,-1,.,.
CCC(=O)N1CCc2cc(S(=O)(=O)N3CCN(c4cc(Cl)ccc4C)CC3)ccc21,7,3,-1,-4,.,.
C#CC(CO)N(CCN(Cc1ccccc1)C(C#C)CO)Cc1ccccc1 (stereo not drawn),-5,0,.,-1,.,14
CCCCCCOC(=O)C[N+](C)(C)CCOC1CC2CCC1(C)C2(C)C (stereo not drawn),-33,8,32*,-13,65*,63*

# Assay outcomes (PubChem)
